# Measured values: ChEMBL document CHEMBL2218924, “A broad activity screen in support of a chemogenomic map for kinase signalling research and drug discovery” (Biochem J, 2013)
# Assays:
# [1] = target: T1, Aurora kinase C (Homo sapiens) (UniProt Q9UQB9); settings: at 1 µM
# T1 sequence (whole entry): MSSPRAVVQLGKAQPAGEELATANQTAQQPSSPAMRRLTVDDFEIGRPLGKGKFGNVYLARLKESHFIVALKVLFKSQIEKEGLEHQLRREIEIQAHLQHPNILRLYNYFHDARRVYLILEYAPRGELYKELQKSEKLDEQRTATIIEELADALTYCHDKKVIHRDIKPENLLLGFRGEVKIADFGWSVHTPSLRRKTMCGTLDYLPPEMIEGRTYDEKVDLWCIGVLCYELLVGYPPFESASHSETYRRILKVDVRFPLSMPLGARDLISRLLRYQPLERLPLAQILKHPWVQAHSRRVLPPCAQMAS
# [2] = target: T1, Aurora kinase C (Homo sapiens); settings: at 10 µM
# [3] = target: Tyrosine-protein kinase receptor UFO (Homo sapiens) (UniProt P30530); settings: at 1 µM
# Tyrosine-protein kinase receptor UFO (Homo sapiens), sequence (P30530 whole entry): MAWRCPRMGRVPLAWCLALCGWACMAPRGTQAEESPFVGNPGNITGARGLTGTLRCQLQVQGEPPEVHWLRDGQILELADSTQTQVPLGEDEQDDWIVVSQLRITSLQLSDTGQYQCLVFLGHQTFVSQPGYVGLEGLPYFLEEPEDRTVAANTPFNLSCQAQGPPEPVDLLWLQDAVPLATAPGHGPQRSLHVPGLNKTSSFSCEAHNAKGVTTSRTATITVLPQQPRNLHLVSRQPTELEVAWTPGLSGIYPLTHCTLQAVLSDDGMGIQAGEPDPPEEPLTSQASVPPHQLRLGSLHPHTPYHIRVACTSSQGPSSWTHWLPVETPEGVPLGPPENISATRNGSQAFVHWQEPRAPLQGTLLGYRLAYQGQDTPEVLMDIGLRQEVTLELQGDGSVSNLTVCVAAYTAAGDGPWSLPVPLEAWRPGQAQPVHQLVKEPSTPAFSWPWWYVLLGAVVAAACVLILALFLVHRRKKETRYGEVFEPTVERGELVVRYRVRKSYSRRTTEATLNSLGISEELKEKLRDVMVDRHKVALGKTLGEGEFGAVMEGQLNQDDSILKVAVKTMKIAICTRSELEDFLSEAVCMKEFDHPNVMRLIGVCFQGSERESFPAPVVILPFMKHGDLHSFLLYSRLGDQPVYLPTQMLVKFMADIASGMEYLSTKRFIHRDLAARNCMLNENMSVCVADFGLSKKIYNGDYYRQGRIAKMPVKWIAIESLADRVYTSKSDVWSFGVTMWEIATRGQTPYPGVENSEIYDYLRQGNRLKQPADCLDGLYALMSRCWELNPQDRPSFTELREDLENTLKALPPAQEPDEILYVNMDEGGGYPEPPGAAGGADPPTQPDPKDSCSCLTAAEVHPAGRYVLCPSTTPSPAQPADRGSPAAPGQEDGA
# [4] = target: Tyrosine-protein kinase receptor UFO (Homo sapiens) (UniProt P30530); settings: at 10 µM
# [5] = target: Protein-tyrosine kinase 6 (Homo sapiens) (UniProt Q13882); settings: at 1 µM
# Protein-tyrosine kinase 6 (Homo sapiens), sequence (Q13882 whole entry, looked up): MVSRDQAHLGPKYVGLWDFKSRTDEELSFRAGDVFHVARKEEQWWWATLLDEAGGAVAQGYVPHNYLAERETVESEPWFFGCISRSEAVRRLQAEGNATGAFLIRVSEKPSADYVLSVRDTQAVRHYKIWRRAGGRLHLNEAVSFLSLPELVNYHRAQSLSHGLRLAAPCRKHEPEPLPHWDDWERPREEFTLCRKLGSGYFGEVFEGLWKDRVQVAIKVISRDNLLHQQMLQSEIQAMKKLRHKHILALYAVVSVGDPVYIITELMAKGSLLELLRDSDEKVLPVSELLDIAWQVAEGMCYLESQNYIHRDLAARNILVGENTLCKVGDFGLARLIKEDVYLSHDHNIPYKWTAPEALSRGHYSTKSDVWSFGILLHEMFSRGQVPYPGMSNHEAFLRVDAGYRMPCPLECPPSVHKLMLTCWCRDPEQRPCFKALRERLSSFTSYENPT
# [6] = target: Protein-tyrosine kinase 6 (Homo sapiens) (UniProt Q13882); settings: at 10 µM
# [7] = target: Tyrosine-protein kinase BTK (Homo sapiens) (UniProt Q06187); settings: at 1 µM
# Tyrosine-protein kinase BTK (Homo sapiens), sequence (Q06187 whole entry): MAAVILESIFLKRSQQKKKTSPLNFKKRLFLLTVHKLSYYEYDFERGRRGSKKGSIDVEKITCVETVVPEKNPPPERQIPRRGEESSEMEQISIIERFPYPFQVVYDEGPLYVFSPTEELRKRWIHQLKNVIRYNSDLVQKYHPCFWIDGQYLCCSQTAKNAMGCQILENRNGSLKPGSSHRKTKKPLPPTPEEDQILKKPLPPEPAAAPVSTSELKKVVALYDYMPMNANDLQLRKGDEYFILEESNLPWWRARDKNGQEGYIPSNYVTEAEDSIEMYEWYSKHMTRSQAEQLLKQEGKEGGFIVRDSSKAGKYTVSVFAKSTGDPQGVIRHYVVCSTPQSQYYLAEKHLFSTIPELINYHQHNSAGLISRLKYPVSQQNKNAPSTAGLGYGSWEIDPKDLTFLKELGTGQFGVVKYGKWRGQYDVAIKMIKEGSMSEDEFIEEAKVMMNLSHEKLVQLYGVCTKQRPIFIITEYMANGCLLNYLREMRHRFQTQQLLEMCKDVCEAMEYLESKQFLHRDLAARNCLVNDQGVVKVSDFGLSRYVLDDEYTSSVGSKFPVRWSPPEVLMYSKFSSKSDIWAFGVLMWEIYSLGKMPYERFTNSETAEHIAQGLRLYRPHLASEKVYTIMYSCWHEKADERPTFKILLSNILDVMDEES
# [8] = target: Tyrosine-protein kinase BTK (Homo sapiens) (UniProt Q06187); settings: at 10 µM
# [9] = target: Tyrosine-protein kinase Blk (Homo sapiens) (UniProt P51451); settings: at 1 µM
# Tyrosine-protein kinase Blk (Homo sapiens), sequence (P51451 2-505 limits assumed): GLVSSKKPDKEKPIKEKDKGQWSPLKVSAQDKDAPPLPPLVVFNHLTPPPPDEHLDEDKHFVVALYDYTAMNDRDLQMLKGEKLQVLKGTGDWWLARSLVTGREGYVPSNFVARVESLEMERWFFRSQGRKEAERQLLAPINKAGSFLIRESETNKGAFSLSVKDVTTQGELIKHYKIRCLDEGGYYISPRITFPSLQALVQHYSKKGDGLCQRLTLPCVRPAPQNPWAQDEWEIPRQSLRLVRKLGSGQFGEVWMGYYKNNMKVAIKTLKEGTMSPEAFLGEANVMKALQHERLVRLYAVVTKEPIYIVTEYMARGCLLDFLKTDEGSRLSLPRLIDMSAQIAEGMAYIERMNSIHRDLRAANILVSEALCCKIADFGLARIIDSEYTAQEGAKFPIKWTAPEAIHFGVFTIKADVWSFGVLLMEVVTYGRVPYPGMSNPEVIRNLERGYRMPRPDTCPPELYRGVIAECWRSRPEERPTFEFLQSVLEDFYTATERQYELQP
# [10] = target: Tyrosine-protein kinase Blk (Homo sapiens) (UniProt P51451); settings: at 10 µM
SMILES,residual activity [1] [%],residual activity [2] [%],residual activity [3] [%],residual activity [4] [%],residual activity [5] [%],residual activity [6] [%],residual activity [7] [%],residual activity [8] [%],residual activity [9] [%],residual activity [10] [%]
COc1cc2ncnc(Nc3ccc(NC(=O)c4ccccc4)cc3)c2cc1OC,44,4,99,40,35,10,90,68,20,2
Cc1ccc(S(=O)(=O)/C=C/C#N)cc1,93,90,107,94,107,106,98,96,108,117
CCC(=O)Nc1ccc2ncnc(Nc3cccc(Br)c3)c2c1,94,80,83,80,80,60,95,78,112,80
CNc1cc2c(Nc3cccc(Br)c3)ncnc2cn1,85,64,75,69,69,53,98,83,103,65
CN(C)c1ccc(/C=C2\C(=O)Nc3ccccc32)cc1,88,39,78,49,112,97,113,86,87,62
Cc1cc(Nc2nc(-c3ccccc3)nc3ccccc23)n[nH]1,7,4,33,3,40,4,19,0,9,1
N#C/C(=C(\N)Sc1ccc(N)cc1)c1ccccc1C(F)(F)F,84,83,96,73,105,114,91,93,90,79
CCOc1cc2ncnc(Nc3cccc(Br)c3)c2cc1OCC,98,52,66,31,18,2,72,28,17,3
CN(C)CCCn1cc(C2=C(c3c[nH]c4ccccc34)C(=O)NC2=O)c2ccccc21,109,72,70,39,110,89,89,72,65,13
O=c1c2ccccc2[nH]c(=S)n1CCN1CCC(=C(c2ccc(F)cc2)c2ccc(F)cc2)CC1,110,84,103,89,112,95,90,123,101,66
Nc1cccc(-c2cc3c(Oc4cccc(O)c4)ncnc3[nH]2)c1,72,20,101,39,0,0,21,-1,7,1
O=C1NC(=O)c2cc(Nc3ccc(F)cc3)c(Nc3ccc(F)cc3)cc21,92,73,94,81,89,48,86,87,98,38
O=C(Nc1cccc(Nc2nccc(Nc3cccc(C(F)(F)F)c3)n2)c1)C1CC1,69,62,79,81,40,46,53,6,77,57
Ic1cccc(CSc2nnc(-c3ccncc3)o2)c1,79,74,74,60,105,96,79,95,87,61
CC(=O)c1ccc(N2CCOCC2)cc1O,106,84,110,85,108,107,91,,,
Cn1cnc2cc3c(Nc4cccc(Br)c4)ncnc3cc21,80,52,77,57,78,55,67,44,50,18
Nc1nc(Nc2ccc(S(N)(=O)=O)cc2)nn1C(=S)Nc1c(F)cccc1F,-2,0,3,2,49,8,79,27,7,0

SMILES,residual activity [1] [%],residual activity [2] [%],residual activity [3] [%],residual activity [4] [%],residual activity [5] [%],residual activity [6] [%],residual activity [7] [%],residual activity [8] [%],residual activity [9] [%],residual activity [10] [%]
Oc1ccc(-c2nc(-c3ccc(F)cc3)c(-c3ccncc3)[nH]2)cc1,113,95,121,83,49,5,108,77,109,44
O=C1NC(=O)c2c1c1c3ccccc3[nH]c1c1[nH]c3cc(Br)ccc3c21,89,59,94,80,105,100,79,68,102,85
CO[C@H]1[C@@H](OC)C[C@H](C)[C@@H](OC)C2=CC(=O)C=C(NC(=O)/C(C)=C/C=C/[C@H](OC)[C@@H](OC(N)=O)/C(C)=C/[C@@H]1C)C2=O,76,90,104,77,109,106,83,101,90,78
Cc1nc2cc3nc(-c4cccs4)cnc3cc2n1C,102,42,87,68,109,98,93,83,100,48
COc1ccc(CNc2nc(N(CCO)CCO)nc3c2ncn3C(C)C)cc1,75,85,92,75,104,101,88,86,96,83
O=c1cc(-c2cccc3c2Sc2ccccc2S3)oc(N2CCOCC2)c1,102,92,102,86,109,96,87,80,101,76
CCN(CC)CCCCN1c2ccccc2Oc2ccc(Cl)cc21,108,92,88,83,118,108,78,109,110,88
CO[C@@H]1[C@H](N(C)C(=O)c2ccccc2)C[C@H]2O[C@]1(C)n1c3ccccc3c3c4c(c5c6ccccc6n2c5c31)C(=O)NC4,62,20,14,9,98,93,60,35,7,5
O=C(Nc1cccc(Nc2cc(Nc3cccc(C(F)(F)F)c3)ncn2)c1)C1CC1,90,87,102,83,94,94,99,71,97,69
Oc1ccc(Nc2nc(-c3ccc(Cl)cc3)cs2)cc1,90,92,114,80,107,102,95,84,111,86
Oc1n[nH]c2nnc(-c3c(-c4ccccc4)nn4ccccc34)cc12,84,84,118,104,97,87,78,33,107,90
O=Nc1c(-c2c(O)[nH]c3ccccc23)[nH]c2ccccc12,61,49,17,8,91,23,31,4,11,0
Cn1cc(/C=C2\C(=O)Nc3ccc(S(N)(=O)=O)cc32)c2ccccc21,40,39,13,27,97,101,19,5,9,3
CO[C@H]1C[C@@H]2CC[C@@H](C)[C@@](O)(O2)C(=O)C(=O)N2CCCC[C@H]2C(=O)O[C@H]([C@H](C)C[C@@H]2CC[C@@H](O)[C@H](OC)C2)CC(=O)[C@H](C)/C=C(\C)[C@@H](O)[C@@H](OC)C(=O)[C@H](C)C[C@H](C)/C=C/C=C/C=C/1C,79,69,89,84,101,102,91,106,90,82
c1ccc(-c2n[nH]cc2-c2ccnc3ccccc23)nc1,100,66,65,80,93,37,102,100,102,59
Nc1n[nH]c2nnc(-c3c(-c4ccccc4)nn4ccccc34)cc12,83,66,98,84,95,78,86,47,100,63
